# Assay results as given in PubChem BioAssay.
# Activity calls are given as the source filed them.
# Tests used:
# [1] = optical density shifts of acrAB sulA E. coli – strain DRC41, OD650, 48 h, E. coli filamentation inducer project, primary screen (AID 1152); settings: higher = more signal, called active from +8 up or from −8 down;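 also: E. coli MC1000 strain DRC41 lacking acrAB efflux pump and sulA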
# [2] = probe aLefty1 binding on compound microarray – biochemical, small-molecule microarray, 635/667 nm fluorescence, primary screen (AID 1153); settings: higher = more signal;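 also: score merges spot fluorescence with signal-to-noise ratio from the scanned slide images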
# [3] = plasmodial surface anion channel blockers, osmotic lysis – cell-based, P. falciparum Indochina, OD700, 1 h, primary screen (AID 1154); settings: P. falciparum Indochina infected RBC osmotic lysis, higher = more signal, called active from +8 up or from −8 down
# [4] = plasmodial surface anion channel blockers, osmotic lysis – cell-based, P. falciparum Indochina, OD700, 2 h, primary screen (AID 1155);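 also: lysis reports solute entry through the parasite surface anion channel PSAC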; settings: P. falciparum Indochina infected erythrocytes, higher = more signal, called active from +8 up or from −8 down
# [5] = changes in parasitized red cell lysis, either direction – P. falciparum Indochina, OD700, 3 h, PSAC antagonist project, primary screen (AID 1156); settings: P. falciparum-infected erythrocytes, osmotic lysis, higher = more signal, called active from +8 up or from −8 down
# [6] = plasmodial surface anion channel blockers, osmotic lysis – cell-based, P. falciparum Indochina, OD700, 18 h, primary screen (AID 1157); settings: P. falciparum Indochina infected erythrocytes, osmotic lysis OD700, 18 h; higher = more signal, called active from +8 up or from −8 down
# [7] = S6 kinase pathway phospho-S6 level changes – cell-based, A549, cytoblot, luminescence, serum-stimulated, primary screen (AID 1158); settings: 5 h, higher = more signal;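 also: serum-stimulated A549 lung adenocarcinoma cells; signal is phosphorylated S6 detected by cytoblot immunostaining with HRP secondary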
# [8] = target: NADPH oxidase 2 (Homo sapiens) (UniProt P04839); assay: compounds shifting NOX2 Amplex Red fluorescence – cell-based, HEK293-NOX2, PMA-stimulated, NOX inhibitor project, primary screen (AID 1159); settings: 45 min, higher = more signal, called active from +8 up or from −8 down; also: test concentration not given here
# Sequence of NADPH oxidase 2 (Homo sapiens) (P04839 whole entry, looked up): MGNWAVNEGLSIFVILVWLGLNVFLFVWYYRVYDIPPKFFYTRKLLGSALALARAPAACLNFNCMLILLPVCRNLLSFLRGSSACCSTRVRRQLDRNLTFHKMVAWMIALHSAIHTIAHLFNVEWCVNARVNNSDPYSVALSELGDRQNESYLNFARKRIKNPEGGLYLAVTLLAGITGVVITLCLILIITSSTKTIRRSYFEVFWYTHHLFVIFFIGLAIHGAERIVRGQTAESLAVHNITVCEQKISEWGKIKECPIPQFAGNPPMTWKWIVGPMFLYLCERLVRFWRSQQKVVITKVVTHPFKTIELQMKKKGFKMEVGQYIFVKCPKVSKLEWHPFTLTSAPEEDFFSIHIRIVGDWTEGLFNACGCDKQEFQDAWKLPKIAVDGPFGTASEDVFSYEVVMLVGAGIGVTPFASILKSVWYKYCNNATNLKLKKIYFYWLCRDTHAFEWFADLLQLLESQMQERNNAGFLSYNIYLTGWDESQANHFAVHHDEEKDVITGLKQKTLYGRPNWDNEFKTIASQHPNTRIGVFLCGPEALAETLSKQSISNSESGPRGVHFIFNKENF
# [9] = target: NADPH oxidase 4 (Homo sapiens) (UniProt Q9NPH5); assay: compounds shifting NOX4 Amplex Red fluorescence – cell-based, HEK293-NOX4, tetracycline-induced, NOX inhibitor project, primary screen (AID 1160); settings: HEK293-NOX4, Amplex Red H2O2 fluorescence, 45 min; higher = more signal, called active from +8 up or from −8 down
# Sequence of NADPH oxidase 4 (Homo sapiens) (Q9NPH5 whole entry, looked up): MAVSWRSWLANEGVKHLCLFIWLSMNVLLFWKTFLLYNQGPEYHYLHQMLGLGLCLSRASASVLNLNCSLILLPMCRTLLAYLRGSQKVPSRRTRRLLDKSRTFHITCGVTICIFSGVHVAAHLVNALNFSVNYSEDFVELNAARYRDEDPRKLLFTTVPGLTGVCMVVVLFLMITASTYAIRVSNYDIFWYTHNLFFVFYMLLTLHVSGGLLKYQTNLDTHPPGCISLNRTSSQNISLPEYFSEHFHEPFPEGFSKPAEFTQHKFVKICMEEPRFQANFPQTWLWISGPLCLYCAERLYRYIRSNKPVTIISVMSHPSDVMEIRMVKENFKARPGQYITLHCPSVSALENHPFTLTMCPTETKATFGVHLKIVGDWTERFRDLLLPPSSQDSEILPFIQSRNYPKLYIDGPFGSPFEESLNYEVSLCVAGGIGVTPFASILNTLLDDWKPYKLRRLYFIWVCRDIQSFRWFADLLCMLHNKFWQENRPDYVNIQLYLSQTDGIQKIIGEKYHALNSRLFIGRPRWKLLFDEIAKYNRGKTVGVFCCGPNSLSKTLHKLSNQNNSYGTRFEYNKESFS
# [10] = target: NADPH oxidase 5 (Homo sapiens) (UniProt Q96PH1); assay: compounds shifting NOX5 Amplex Red fluorescence – cell-based, HEK293-NOX5, NOX inhibitor project, primary screen (AID 1161); settings: HEK293-NOX5, ionomycin, 45 min, higher = more signal
# Sequence of NADPH oxidase 5 (Homo sapiens) (Q96PH1 whole entry, looked up): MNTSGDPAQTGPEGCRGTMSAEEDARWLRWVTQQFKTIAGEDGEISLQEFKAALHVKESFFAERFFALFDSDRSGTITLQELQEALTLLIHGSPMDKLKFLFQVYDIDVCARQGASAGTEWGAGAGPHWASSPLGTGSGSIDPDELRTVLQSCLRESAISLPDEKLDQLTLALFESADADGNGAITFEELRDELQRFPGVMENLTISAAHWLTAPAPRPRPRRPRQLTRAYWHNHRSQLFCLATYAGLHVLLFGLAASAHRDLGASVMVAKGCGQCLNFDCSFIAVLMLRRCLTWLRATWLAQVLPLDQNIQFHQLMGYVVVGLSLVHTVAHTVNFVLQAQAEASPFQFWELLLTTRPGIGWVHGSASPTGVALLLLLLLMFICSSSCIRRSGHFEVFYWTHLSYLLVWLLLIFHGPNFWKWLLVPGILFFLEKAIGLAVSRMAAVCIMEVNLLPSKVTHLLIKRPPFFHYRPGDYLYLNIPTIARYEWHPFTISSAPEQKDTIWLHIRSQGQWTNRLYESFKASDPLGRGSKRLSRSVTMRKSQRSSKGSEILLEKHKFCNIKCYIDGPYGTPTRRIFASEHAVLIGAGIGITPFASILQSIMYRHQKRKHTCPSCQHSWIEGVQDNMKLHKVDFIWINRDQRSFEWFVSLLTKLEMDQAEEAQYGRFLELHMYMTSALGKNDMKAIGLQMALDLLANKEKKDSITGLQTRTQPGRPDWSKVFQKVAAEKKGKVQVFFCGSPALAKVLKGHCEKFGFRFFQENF
# [11] = compound effects on lung adenocarcinoma cell viability – A549, calcein-AM fluorescence, 48 h, basal, profiling panel (AID 1162); settings: higher = more signal; also: test concentration not given here
# [12] = compound effects on differentiated 3T3-L1 adipocyte viability – cell-based, 3T3-L1 adipocytes, calcein-AM fluorescence, 48 h, basal, profiling panel (AID 1163); settings: 3T3-L1 adipocytes viability, higher = more signal; also: test concentration not given here
# [13] = compound effects on hepatocellular carcinoma cell viability – HepG2, calcein-AM fluorescence, 48 h, basal, profiling panel (AID 1164); settings: higher = more signal; also: test concentration not given here
# [14] = compound effects on multiple myeloma cell viability – MM1S, calcein-AM fluorescence, 48 h, basal, profiling panel (AID 1165); settings: higher = more signal;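 also: viability of MM1S multiple myeloma cells under basal unstimulated conditions; test concentration not given here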
# [15] = calcein-AM signal in unstimulated myeloma cells – cell-based, calcein-AM fluorescence, 48 h, PK04 Diversity Set, profiling panel (AID 1166); settings: RPMI8226 myeloma viability, higher = more signal;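 also: cells grown under basal conditions without added stimulus; test concentration not given here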
# [16] = JC-1 mitochondrial signal, unstimulated HepG2 cells – cell-based, JC-1 fluorescence, 24 h, 100 nL compound, profiling panel (AID 1167); settings: HepG2 mitochondrial potential, higher = more signal; also: test concentration not given here
# [17] = JC-1 mitochondrial signal, unstimulated adipocytes – cell-based, JC-1 fluorescence, 3T3-L1 adipocytes, 24 h, 100 nL compound, profiling panel (AID 1168); settings: JC-1 mitochondrial fluorescence, higher = more signal, called active from +8 up or from −8 down; also: test concentration not given here
# [18] = JC-1 mitochondrial signal, unstimulated myeloma cells – cell-based, JC-1 fluorescence, RPMI8226, 24 h, 100 nL compound, profiling panel (AID 1169); settings: JC-1 mitochondrial potential fluorescence, higher = more signal; also: test concentration not given here
# [19] = JC-1 mitochondrial signal, unstimulated MM1S myeloma – cell-based, JC-1 fluorescence, 24 h, 100 nL compound, profiling panel (AID 1170); settings: MM1S mitochondrial potential, higher = more signal; also: test concentration not given here
# [20] = resazurin metabolic signal in A549 cells – cell-based, resazurin fluorescence, 24 h, PK04 Diversity Set, profiling panel (AID 1171); settings: A549 viability, higher = more signal, called active from +8 up or from −8 down; also: test concentration not given here
SMILES,z-score [1],composite z-score [2],z-score [3],z-score [4],z-score [5],z-score [6],z-score [7],z-score [8],z-score [9],z-score [10],z-score [11],z-score [12],z-score [13],z-score [14],z-score [15],z-score [16],z-score [17],z-score [18],z-score [19],z-score [20]
CCCC[C@H]1OB(O)C[C@H]2C1=C(COC)C[C@H]1C(=O)N(C)C(=O)[C@H]12,-0.971 (inactive),-0.196,0.431 (inactive),0.0082 (inactive),-1.19 (inactive),0.232 (inactive),-0.18,-0.251 (inactive),0.221 (inactive),0.786,-0.0959,-0.671,-0.653,-1.34,-0.744,-1.27,0.0166 (inactive),-0.528,-0.355,-0.531 (inactive)
COC(=O)[C@@]1(CCC(=O)OC(C)(C)C)N=C(c2ccc(OCCCO)cc2)O[C@H]1c1ccccc1N=[N+]=[N-],-0.871 (inactive),-0.39,28.2 (active),25.2 (active),1.67 (inactive),5.1 (inactive),-0.117,-2.9 (inactive),0.248 (inactive),-2.56,-1.99,1.12,-1.92,-3.6,-3.93,-0.429,0.581 (inactive),-1,-2.34,-2.08 (inactive)
C=C[C@H](CO)NS(=O)(=O)c1ccc(Br)cc1,1.25 (inactive),-0.24,-0.261 (inactive),-0.102 (inactive),-0.154 (inactive),0.325 (inactive),0.0242,2.3 (inactive),0.447 (inactive),0.264,1.52,0.131,1.34,-0.328,-0.451,0.63,0.489 (inactive),0.3,0.525,0.204 (inactive)
CN1C(=O)C2C=CC(C(O)c3ccco3)N(Nc3ccccc3)C2C1=O (stereo not given),-1.63 (inactive),0.335,0.233 (inactive),0.742 (inactive),-0.283 (inactive),1.34 (inactive),-1.2,-1.76 (inactive),-3.72 (inactive),-2.54,-0.835,-1.12,-0.315,-1.34,-0.137,-1.67,-0.783 (inactive),0.819,-0.101,-0.579 (inactive)
CCCCCCc1nc(-c2cc(C)c(OC)c(C)c2)cc2c1[Si](C(C)C)(C(C)C)OC2,0.488 (inactive),0.147,0.827 (inactive),-0.0892 (inactive),0.193 (inactive),-0.351 (inactive),0.296,-5.61 (inactive),-1.72 (inactive),-3.75,-0.194,1.29,0.117,-1.12,-1.11,-0.48,-0.385 (inactive),-0.547,-0.288,1.1 (inactive)
CC(C)C[C@@H]1NC(=O)[C@@H]2C[C@H](C(=O)NCc3ccc(F)cc3)[C@H](c3cccc(OCCO)c3)N2C1=O,1.39 (inactive),-0.204,8.19 (active),0.722 (inactive),-1.79 (inactive),0.546 (inactive),0.74,1.33 (inactive),1.08 (inactive),1.44,1.21,-0.613,0.259,1.04,0.828,1.9,0.0605 (inactive),-0.0212,-0.657,0.234 (inactive)
CCC(CC)C(O)C1C=CC2C(=O)NC(=O)C2N1Nc1ccccn1 (stereo not given),-0.613 (inactive),0.158,0.146 (inactive),0.519 (inactive),-0.02 (inactive),0.973 (inactive),-0.534,-1.58 (inactive),-2.05 (inactive),-1.52,-0.651,-0.883,0.0063,0.152,0.0749,-0.29,-0.414 (inactive),-0.07,-0.138,-0.801 (inactive)
COCCCNC(=O)[C@@H]1c2ccccc2C(=O)N(Cc2ccccc2Cl)[C@H]1c1ccc(CO)cc1,2.51 (inactive),-0.121,1.62 (inactive),0.293 (inactive),0.621 (inactive),0.11 (inactive),-0.0671,-0.285 (inactive),0.986 (inactive),0.306,0.897,-0.137,1.84,0.448,1.28,2.87,0.385 (inactive),-0.21,0.418,-0.028 (inactive)
CCCCCCc1nc(-c2ccc(OC)nc2)cc2c1[Si](C(C)C)(C(C)C)O[C@H]2c1ccccc1,-1.03 (inactive),-0.0559,0.614 (inactive),0.139 (inactive),0.245 (inactive),-0.353 (inactive),-0.168,0.0155 (inactive),-0.95 (inactive),-1.64,-0.33,-0.261,-1.1,-0.26,-1.12,-1.14,-1.3 (inactive),-0.198,-0.281,0.98 (inactive)
C[C@H]1NC(=O)[C@@]23C(=O)N[C@@H](Cc4ccccc4)C2[C@H](C)[C@@]2(C)O[C@H]2C3/C=C/C/C=C\CNC(=O)[C@@H]2CCCN2C1=O (stereo not given in full),-0.0438 (inactive),-0.0046,0.306 (inactive),0.189 (inactive),0.159 (inactive),0.108 (inactive),-0.199,-0.0374 (inactive),1.41 (inactive),0.41,-0.197,0.286,-0.0389,-1.6,0.727,-0.0133,0.0802 (inactive),0.263,-0.507,0.437 (inactive)
C=CCC(OC(C)=O)[C@@H]1[C@@H](N(Cc2ccc(-c3cccc(C(F)(F)F)c3)o2)C(=O)c2ccc(C)cc2)c2cc(OCCCO)ccc2N1C(=O)Cc1ccc2ccccc2c1 (stereo not given in full),1.93 (inactive),-0.0035,1.05 (inactive),0.172 (inactive),-0.305 (inactive),0.825 (inactive),0.533,-0.439 (inactive),1.04 (inactive),1.51,0.474,0.9,0.544,-0.886,0.707,2.75,0.417 (inactive),1.01,-0.554,0.379 (inactive)
COC(=O)[C@@]1(Cc2ccc(OC)cc2)[C@H]2c3cc(C(=O)N(C)C)n(CCc4ccccn4)c3C[C@H]2CN1C(=O)c1ccccc1,-1.83 (inactive),1.64,3.81 (inactive),1.77 (inactive),1.01 (inactive),1.58 (inactive),-0.334,0.63 (inactive),-0.925 (inactive),-1.04,-0.982,-0.812,-0.173,-1.19,-2.59,-0.0203,-1.04 (inactive),-0.772,-1.35,-0.735 (inactive)
COCCOC(=O)N1C(=O)[C@@]2(c3ccccc31)[C@H](C(=O)N1CCc3cc(OC)c(OC)cc3C1)[C@H]1C(=O)O[C@H](c3ccccc3)[C@H](c3ccccc3)N1[C@@H]2c1ccc(OCCO)cc1,1.12 (inactive),0.18,5.69 (inactive),1.85 (inactive),0.757 (inactive),0.983 (inactive),0.0824,0.238 (inactive),0.974 (inactive),1.19,1.23,1.48,0.852,-1.1,0.494,0.384,0.139 (inactive),-0.618,-0.483,0.779 (inactive)
CC1(C)[C@@H]2CC(C(O)C3C=CC4C(=O)N(Cc5ccccc5)C(=O)C4N3n3cnnc3)=C[C@H]1C2 (stereo not given in full),-0.316 (inactive),0.0451,1.31 (inactive),1.24 (inactive),0.313 (inactive),0.927 (inactive),-0.688,-0.14 (inactive),0.741 (inactive),0.273,-0.868,-0.622,0.0607,-0.0282,0.346,-0.237,0.352 (inactive),-0.124,-0.649,1.18 (inactive)
C[N+](C)(C)CCCCNC(=O)[C@@H]1C[C@@H]2C(=O)N[C@@H](Cc3ccccc3)C(=O)N2[C@@H]1c1cccc(OCCO)c1,1.04 (inactive),-0.0094,3.16 (inactive),0.469 (inactive),-1.44 (inactive),0.13 (inactive),1.91,-0.682 (inactive),-0.331 (inactive),0.856,1.49,-0.764,0.215,0.367,0.0971,1.58,0.924 (inactive),0.219,-0.493,-0.337 (inactive)
CC(C)N1C(=O)C[C@@](C(=O)NCC(F)(F)F)(c2ccc([N+](=O)[O-])cc2)[C@H]1c1ccc(CO)cc1,1.09 (inactive),-0.101,0.642 (inactive),-0.558 (inactive),0.533 (inactive),-1.68 (inactive),2.47,0.271 (inactive),0.465 (inactive),-0.127,1.41,1.13,-0.0704,-0.464,-1.66,0.868,-0.502 (inactive),-0.564,-1.51,0.201 (inactive)
COc1cc2c(cc1OC)CN(C(=O)[C@@H]1[C@H]3C(=O)O[C@H](c4ccccc4)[C@H](c4ccccc4)N3[C@H](c3ccc(O)cc3)[C@@]13C(=O)Nc1ccccc13)CC2,2.38 (inactive),0.154,1.32 (inactive),0.216 (inactive),-0.287 (inactive),-1.28 (inactive),2.99,0.00476 (inactive),-0.339 (inactive),-0.19,1.62,1.45,1.01,0.0197,-1.62,-0.574,0.382 (inactive),-1.08,-0.404,1.6 (inactive)
